Records with an inconclusive call do not appear. Activity calls are given as the source filed them. Calls follow the shape of the full dose curve.
Assay: Confirmation Concentration-Response Assay for Identification of Small Molecule Agonists of Stat Signaling Pathway
Details: SIE-bla cells, IL-6 STAT beta-lactamase reporter, 5 h
Source text: NIH Molecular Libraries Screening Centers Network [MLSCN] NIH Chemical Genomics Center [NCGC] MLSCN Grant: None NCGC Assay Overview: This assay is a retest of actives identified from the Stat signaling pathway assay (PubChem AID 446). The Stat assay is cell-based and measures Interleukin 6 (IL-6) mediated modulation of a beta-lactamase reporter gene controlled by a STAT inducible element (SIE-bla cells, Invitrogen). IL-6 is a cytokine that signals via the JAK/STAT pathway and is implicated in cancer and inflammation. SIE-bla cells are induced by IL-6 at 40 pM EC50 and inhibited by the pan JAK inhibitor, 2-(1,1-Dimethylethyl)-9-fluoro-3,6-dihydro-7H-benz[h]-imidaz[4,5-f]isoquinolin-7-one, at approximately 10 nM IC50. Plated cells were incubated overnight and on the following day, stimulated with 40 pM IL-6 for 5 hrs. The assay was stimulated with an EC50 of IL-6 to retest activators of STAT signaling.
NCGC Assay Protocol Summary: Cells were trypsinized, washed in assay medium (AM, OPTI MEM with 0.5% fetal bovine serum, 0.1 mM nonessential amino acids, 1 mM sodium pyruvate, 10mM HEPES pH 7.3, 100U/ml penicillin, and 100 ug/ml streptomycin) and suspended at […] in AM. Approximately 2500 cells in 5 uL/well was dispensed into 1536-well plates and the cells were incubated overnight at 37 C. 23 nL of compound were delivered by a pin tool and 1 uL of IL-6 (40 pM final concentration in AM) was added. After plates were incubated at 37 C for 5 hrs, 1uL of detector mix (LiveBLAzerTM, Invitrogen) was added, the plates incubated at room temperature for 2.5 hrs, and fluorescence intensity at 460 and 530 nm emissions was measured at 405 nm excitation by an Envision (Perkin Elmer).

Potency, active:
COc1cccc2c1C(=O)c1c(O)c3c(c(O)c1C2=O)C[C@@](O)(C(=O)CO)C[C@@H]3O[C@H]1C[C@H](N)[C@H](O)[C@H](C)O1 3.98 µM
Cc1ccc(S(=O)(=O)N2CCN(c3nc(C(C)C)c4c(c3C#N)CC(C)(C)OC4)CC2)cc1 10 µM
CCN(CC)CCC[C@H](C)Nc1c2ccc(Cl)cc2nc2ccc(OC)cc12 12.6 µM
CCOC(=O)c1cc2c(=O)n3cccc(C)c3nc2n(C)c1=N 3.98 µM
Nc1ncnc2c1ncn2[C@@H]1O[C@H](COP(=O)(O)O)[C@@H](O)[C@@H]1O 25.1 µM
CCN(CC)CCN1C(=O)c2cccc3cc(N)cc(c23)C1=O 15.8 µM
Cc1ccc(CNC(=O)c2cc3c(=O)n4ccccc4nc3n(CC3CCCO3)c2=N)cc1 (stereo unspecified) 10 µM
CC1CCN(c2oc(-c3ccccc3Cl)nc2C#N)CC1 6.31 µM
CCNC(=O)c1cc2c(=O)n3cccc(C)c3nc2n(CCc2ccccc2)c1=N 12.6 µM
CN(C)c1ccc(-c2nn3c(-c4ccc(Cl)cc4)nnc3s2)cc1 3.16 µM
Cc1cc(=O)oc2c(CN3CCCCC3)c(O)c(Cl)cc12 10 µM

— PubChem BioAssay AID935 (National Center for Advancing Translational Sciences (NCATS), 2007)
